Screens (PubChem)
HCMV inh: human cytomegalovirus inhibition | HFF cells, HCMV-luciferase reporter, 72 h; stronger effect = lower value | activity change, negative = inhibition, % at 57.5 µM | actives 4.5% (n = 410,000); in the data active = activity change below about -60%; inconclusive = no clear call, values can overlap the other calls; inactive = above about -39%
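Human foreskin fibroblasts infected with luciferase-reporter HCMV at MOI 1 PFU/cell, compounds at two doses. Luciferase measured 72 h post infection; normalized to buffer-only basal and Salinomycin (10uM) controls.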
Vaccinia mCherry: inhibitors of vaccinia virus infection (mCherry reporter signal); actives 0.63% (n = 310,000); Vaccinia virus mCherry reporter infection, fluorescence; Potency, µM (top dose mostly 36.5 µM), usual class: inhibitors; calls by dose curve; tested in A549 cells; also: nearly all actives have a fitted effect of over 35% in size
VACV Venus inh: inhibitors of vaccinia virus (Venus reporter). actives 0.46% (n = 330,000). Vaccinia virus Venus reporter expression, fluorescence. Potency, µM (titrated, usually from 36.5 µM), hits mostly inhibitors; calls by dose curve; tested in A549 cells; also: nearly all actives have a fitted effect of over 30% in size
LASV entry inh: blocks Lassa virus binding to or entry into cells | Lassa virus pseudotype entry inhibition, cell reporter | actives 1.2% (n = 300,000) | Potency, µM (highest dose often 37.9 µM), actives largely listed as inhibitors | AID 540256; calls by dose curve; tested in HEK293 cells; also: nearly all actives have a fitted effect of over 50% in size
Marburg entry inh: blocks Marburg virus binding to or entry into cells; actives 1.8% (n = 300,000); Potency, µM (top dose mostly 37.8 µM), actives largely listed as inhibitors; AID 540276; Marburg virus pseudotyped entry inhibition, cell reporter; calls by dose curve; tested in HEK293 cells
FMDV antiviral: antivirals against foot and mouth disease virus; FMDV antiviral cell-based qHTS; Potency, µM (series often up to 57.9 µM), actives largely listed as inhibitors; actives 1.2% (n = 410,000); AID 1159524; calls by dose curve; tested in HEK293T cells; also: read-out not given here; nearly all actives have a fitted effect of over 45% in size
A number is an active result; n = inactive; u = inconclusive; x = not tested or not shown; [ ] = dose if it differs, or a comment. Rows were chosen to be rich in hits. Some 6.5% of all compounds tested hit in one or more screens of this group.

SMILES	HCMV inh	Vaccinia mCherry	VACV Venus inh	LASV entry inh	Marburg entry inh	FMDV antiviral
CCNc1nc(NCC)nc(-n2nc(C)cc2C)n1	u	n	n	n	n	x
Cc1ccc(C)c(NC(=S)N2CCN(S(C)(=O)=O)CC2)c1	n	n	n	n	n	n
Cc1cnc(-n2ncc(C(=O)NCCc3cccnc3)c2C)nc1-c1ccc(F)cc1	x	n	n	x	x	n
CCCn1c(CC)nc([N+](=O)[O-])c1Sc1ccc(F)cc1	n	x	x	n	n	17.8µM
CC(=O)c1ccccc1OCc1ccc(S(=O)(=O)Cc2ccccc2)cc1	-70.5	x	x	x	x	u
COc1cccc(-c2cc3c(c(OC)c2)OCCN(Cc2ccccc2O)C3)n1	x	n	n	x	x	n
O=C(COc1ccccc1[N+](=O)[O-])OCC(=O)N1CCC(Cc2ccccc2)CC1	n	n	n	n	u	n
COc1ccc2c(c1)C(=O)[C@@H](OC(=O)NCCc1ccc(OC)c(OC)c1)[C@H](c1ccc(OC)c(Br)c1)O2	x	x	x	x	n	x
COc1ccccc1-c1nnc(NC(=O)CCS(=O)(=O)c2ccccc2)o1	n	8.91µM	u	n	n	n
CN(C)CCNc1oc(-c2ccc(COc3ccc(Cl)cc3)o2)nc1C#N	n	n	n	n	u	n
NS(=O)(=O)c1ccc(CCNC(=O)c2cc(-c3ccc(Br)cc3)nc3ccccc23)cc1	-88	n	u	x	x	n
O=C1NC(=O)C(Cc2ccccc2F)(C2CCN(Cc3cccn3-c3cccnc3)CC2)N1 (stereo unspecified)	x	n	n	x	x	n
Cc1ccc(OCCOC(=O)Nc2ccccc2)cc1	-62	n	n	n	n	n
COCc1cc(C)nc2c1C(=O)NC(c1ccc(F)cc1)N2Cc1ccccc1 (stereo unspecified)	n	n	n	n	x	n
COc1ccc(-c2csc(NC(C)=O)n2)cc1OC	n	n	u	n	u	n
CCc1cccc(NC(=O)c2oc3ccc4c(c3c2C)C(=O)CC(C)(C)O4)c1	-60	n	n	n	x	u
CCC(=O)c1ccc(OCC(O)Cn2c(C)nc3ccccc32)cc1 (stereo unspecified)	-62	u	n	u	6.3µM	u
O=C(N/C(=C/c1ccc(Cl)cc1)c1nc2ccccc2[nH]1)c1ccco1	n	n	u	n	u	n
CCN1CCN(c2cc(C)c3cc(NC(=O)c4cc(Br)ccc4Cl)ccc3n2)CC1	-72	n	n	u	u	n
CC(C)NC(=O)CCn1c(SCc2c(F)cccc2Cl)nc2c(sc3ccccc32)c1=O	n	n	n	n	n	n
O=C(CSCc1cnn(-c2ccccc2)c1-n1cccc1)NCc1ccc(F)cc1	n	n	n	n	n	n
CCOc1ccc(N(CC)C(=O)COc2cc(=O)n(CC)c3ccccc23)cc1	-95	x	x	n	n	n
Cc1cc(C)cc([C@H]2C[C@]34CN(C(=O)OC(C)(C)C)S(=O)(=O)[C@H]3C[C@H]2O4)c1	n	x	x	x	x	x
COC(=O)c1ccc(NC(=O)COc2ccccc2C(=O)Nc2ccccc2)cc1	x	n	n	x	x	x
Cc1ccc(-c2csc3ncnc(NCCN4CCOCC4)c23)cc1	-70	n	n	u	11µM	n
SMILES	HCMV inh	Vaccinia mCherry	VACV Venus inh	LASV entry inh	Marburg entry inh	FMDV antiviral
CCOC(=O)C1=CCN(S(=O)(=O)c2ccc(Br)cc2)C1c1ccc(Br)cc1 (stereo unspecified)	n	x	x	x	x	x
CCN1CCc2c(sc(NC(=O)c3cc4ccccc4cc3OC)c2C(N)=O)C1	-113	14µM	u	n	11µM	n
Cn1cnc(S(=O)(=O)N2CCC(C(=O)N3CCN(c4ccc(Cl)cc4)CC3)CC2)c1	n	n	n	n	x	n
CC1=C(C(=O)Nc2ccc(C)c(C)c2)C2(CCCCCC2)OC1=O	n	n	n	n	x	n
C[C@@H]1C=C[C@](Cc2ccccc2)(C(=O)NCCc2c[nH]c3ccccc23)N1C(=O)c1ccccc1	u	u	n	8.2µM	u	n
Cc1cccc(CC(Cc2nc3ccccc3[nH]2)c2nc3ccccc3[nH]2)c1 (stereo unspecified)	-82.6	x	u	u	u	u
Nc1ccc(C(=O)N/N=C\c2cc(N=Nc3cccc4ccccc34)ccc2O)cc1	-102.0	x	x	u	16.4µM	n
Cc1ccc(C)c(COC(=O)c2cc(S(=O)(=O)N3CCCCC3)ccc2N2CCOCC2)c1	n	u	n	7.08µM	u	n
COc1cc(S(=O)(=O)NCCOC23CC4CC(CC(C4)C2)C3)c(OC)cc1Cl	-63	n	n	u	u	n
Cn1cc([N+](=O)[O-])c(C(=O)Nc2ccn(C34CC5CC(CC(C5)C3)C4)n2)n1	-94.7	n	n	n	u	n
Fc1ccc(Nc2ncncc2-c2ccoc2)cc1	x	x	x	x	x	n
CCc1ccccc1OCC(=O)Nc1nc(-c2cccnc2)cs1	-65	u	u	n	u	u
